# From PubChem
# CtBP-E1A inh = blocks the CtBP interaction with E1A; AlphaScreen GST-E1A/His-CtBP binding, 1536-well; active compounds read low; activity change, % (no concentration beside the values); hit rate 0.49% among 340,000
#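 Protein mix (5X: 125 nM each GST-E1A, His-CtBP) was incubated with pinned compound 2 h at 37 deg C in dark, in 50 mM Tris pH 8.0 buffer with 300 mM NaCl. Glutathione donor and nickel acceptor beads followed; AlphaScreen signal read after 1 h.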
# PI4K2A block = inhibitors of human PI4K2A. Q9BTU6. purified PI4K2A, ADP-Glo luminescence, 1 h; active compounds read low. activity change, negative = inhibition, % at 76.9 µM. hit rate 0.13% among 420,000. AID 1346378; in the data active = activity change below about -50%; inconclusive = mostly about -30% to -49%;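 also: -100% = wells without enzyme as full effect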
#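 In this quantitative HTS, ADP production by PI4K2A was quantified luminescently after 1 h at ambient temperature; 100 microM adenosine served as plate-quality control.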
# Akt phos inh = blocks phosphorylation of Akt | Neuro2A IGF-stimulated pAkt S473 HTRF, 20 min; active compounds read low | activity change, % for hits at 50 µM | hit rate 0.32% among 360,000; in the data active = activity change below about -80%; inconclusive = mostly about -51% to -80%
#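 Single-point screen (50 µM final compound) in Neuro2A cells stimulated 20 min with 6 nM IGF at 37 deg C. After lysis, Ser473-phosphorylated Akt read by HTRF (ex 330 nm, em 615/665 nm) as the 665/615 ratio.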
# Six1-Eya2 blk = blocks human Six1 binding to Eya2. AlphaScreen GST-Six1/His-Eya2 binding, biochemical; active compounds read low. activity change, % (no concentration beside the values). hit rate 0.56% among 360,000. AID 651725
#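 Compounds are tested against tagged Six1 and Eya2 proteins bridged by glutathione donor and nickel acceptor beads; after a one-hour incubation at 37 °C without light, AlphaScreen emission is recorded.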
# PI5P4Ka inh = blocks human PI5P4K alpha kinase activity; P48426; PI5P4Kalpha enzyme, ADP-Glo luminescence, 60 min; active compounds read low; max response, %; hit rate 1.2% among 330,000; active = max response of -50% or lower; inconclusive = between -30% and -50%; inactive = -30% or higher; also: value at the top dose of about 77 µM
# Target sequence (P48426 whole entry, looked up): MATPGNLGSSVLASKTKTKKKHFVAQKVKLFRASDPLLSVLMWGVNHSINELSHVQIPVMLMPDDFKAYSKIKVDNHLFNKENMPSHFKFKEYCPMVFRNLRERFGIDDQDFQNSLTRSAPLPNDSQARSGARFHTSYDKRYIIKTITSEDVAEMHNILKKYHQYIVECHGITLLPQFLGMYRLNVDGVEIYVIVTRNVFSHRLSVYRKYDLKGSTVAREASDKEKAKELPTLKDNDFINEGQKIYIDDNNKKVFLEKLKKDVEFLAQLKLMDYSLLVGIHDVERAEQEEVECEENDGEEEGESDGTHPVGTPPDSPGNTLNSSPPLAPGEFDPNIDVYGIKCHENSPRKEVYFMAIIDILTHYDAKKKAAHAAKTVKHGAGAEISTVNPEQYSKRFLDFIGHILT
#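 qHTS, 1536-well: enzyme/substrate mix, compound by pin tool, 5 microM ATP final; RT 60 min; ADP-Glo reagents 1 (45 min) then 2 (30 min); luminescence.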
# Numbers without * were called inactive; i = inactive; ? = inconclusive; · = no result given. Most compounds without a hit are left out; they make up all but 1.8% or so of the library. Rule as the data show it, unless noted: active = activity change below about -65%; inconclusive = mostly about -30% to -63%; inactive = weaker than that. Unless noted, % is scaled to controls: 0 for no effect and ±100 for the full control effect.
SMILES,CtBP-E1A inh,PI4K2A block,Akt phos inh,Six1-Eya2 blk,PI5P4Ka inh
CN(C)c1ccc(NC(=O)c2ccc(COc3cccc(Cl)c3)o2)cc1,?,-1.8,i,-71.5*,-3.9
O=C(O)c1cn(-c2ccccc2)nc1C(=O)O,7.4,-5.4,i,2.3,-52.4*
O=C(OCc1nnc(-c2cccs2)o1)c1cccnc1Cl,-7.3,-4.5,i,-0.5,-4.2
CCN(CC)c1ccc2nc3ccccc3[n+](CC)c2c1,-74.8*,-55.4*,i,-66.8*,?
c1ccc(Nc2nnc(SCc3cccc4ccccc34)s2)cc1,2.6,-12.7,-113.6%*,2.2,?
CN(C)CCN(Cc1ccco1)C(=O)c1oc2ccccc2c1NC(=O)c1ccccc1,·,-3.4,·,·,·
Cc1ccccc1C(=O)N1CCN(c2ccc(NC(=O)c3cccnc3Cl)cc2)CC1,0.0,0.5,i,27.1,3.9
CC(=O)C(C(C)=O)C(NC(=O)c1cccnc1)(C(F)(F)F)C(F)(F)F,11.5,-8.0,i,5.8,-62.9*
Cc1ccc2c(c1)/C(=N/O)CCS2,0.8,3.3,-113.2%*,-3.7,3.1
Cn1c(CCN2CCCCC2)nc2cc(NC(=O)COc3ccccc3)ccc21,1.7,-0.2,i,-1.1,-0.4
